Inconclusive results are not listed. A call without a number means that no potency is given here. A number with no mark means an inactive call. Activity calls are given as the source filed them. The call rests on the fitted dose curve; in most records, active means well fitted curve in the direction sought with a large enough effect; inconclusive means small, poorly fitted or top-dose-only effect, or another doubt; inactive means no such curve, though single readings can be large; an effect the other way counts as inactive or inconclusive.
What was measured:
[1] = target: Rap guanine nucleotide exchange factor 3 (Homo sapiens) (UniProt O95398); assay: Confirmatory qHTS for antagonist of cAMP-regulated guanine nucleotide exchange factor 3 (EPAC1) (AID 1645880); further: nearly all actives have a fitted effect of over 55% in size; further: potency means the concentration at half of the fitted maximal effect
Rap guanine nucleotide exchange factor 3 (Homo sapiens), sequence (O95398 whole entry, looked up): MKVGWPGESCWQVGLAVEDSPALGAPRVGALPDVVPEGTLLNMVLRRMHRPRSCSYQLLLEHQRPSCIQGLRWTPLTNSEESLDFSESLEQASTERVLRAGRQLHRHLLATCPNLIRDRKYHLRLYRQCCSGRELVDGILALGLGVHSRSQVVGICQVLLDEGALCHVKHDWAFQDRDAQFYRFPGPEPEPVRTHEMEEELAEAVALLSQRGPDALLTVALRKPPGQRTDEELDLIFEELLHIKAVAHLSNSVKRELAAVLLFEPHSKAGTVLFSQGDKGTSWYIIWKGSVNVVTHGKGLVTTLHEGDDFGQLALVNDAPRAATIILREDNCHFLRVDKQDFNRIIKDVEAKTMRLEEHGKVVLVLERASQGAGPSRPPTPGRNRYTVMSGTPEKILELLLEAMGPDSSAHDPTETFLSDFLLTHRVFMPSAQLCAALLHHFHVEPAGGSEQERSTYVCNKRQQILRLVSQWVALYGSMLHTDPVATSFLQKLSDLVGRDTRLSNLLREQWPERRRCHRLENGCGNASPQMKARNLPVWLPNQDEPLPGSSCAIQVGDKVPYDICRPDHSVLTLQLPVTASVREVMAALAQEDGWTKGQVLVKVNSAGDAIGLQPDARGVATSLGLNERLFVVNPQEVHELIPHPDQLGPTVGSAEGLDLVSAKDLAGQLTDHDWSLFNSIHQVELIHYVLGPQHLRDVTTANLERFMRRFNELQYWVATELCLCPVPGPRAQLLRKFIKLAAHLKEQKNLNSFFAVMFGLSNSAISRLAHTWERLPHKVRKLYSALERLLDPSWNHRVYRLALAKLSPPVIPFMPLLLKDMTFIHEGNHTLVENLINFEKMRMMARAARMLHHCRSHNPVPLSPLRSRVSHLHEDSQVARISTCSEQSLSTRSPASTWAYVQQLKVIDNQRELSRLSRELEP
Procedure, shortened: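 Nucleotide exchange uses 100 nM EPAC1, 250 nM RAP1B-BODIPY-GDP and 50 uM GDP, with compounds in a concentration-titration series. After 5 min at room temperature, fluorescence (480 nm ex/540 nm em) is read every 5 min for 30 min. Data are normalized to control ATA and DMSO.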

[2] = target: Rap guanine nucleotide exchange factor 3 (Homo sapiens) (UniProt O95398); assay: Confirmatory qHTS for agonist of cAMP-regulated guanine nucleotide exchange factor 3 (EPAC1) (AID 1645881); further: nearly all actives have a fitted effect of over 75% in size; further: potency means the concentration at half of the fitted maximal effect;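 on activation: EPAC1 catalysed release of BODIPY-GDP from Rap1B seen as fluorescence loss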
[3] = target: Rap guanine nucleotide exchange factor 4 (Homo sapiens) (UniProt Q8WZA2); assay: Confirmatory qHTS for agonist of cAMP-regulated guanine nucleotide exchange factor 4 (EPAC2) (AID 1645884);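 further: nucleotide exchange releases bodipy-GDP from Rap1 and this lowers its fluorescence; nearly all actives have a fitted effect of over 65% in size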; further: potency means the concentration at half of the fitted maximal effect
Rap guanine nucleotide exchange factor 4 (Homo sapiens), sequence (Q8WZA2 whole entry, looked up): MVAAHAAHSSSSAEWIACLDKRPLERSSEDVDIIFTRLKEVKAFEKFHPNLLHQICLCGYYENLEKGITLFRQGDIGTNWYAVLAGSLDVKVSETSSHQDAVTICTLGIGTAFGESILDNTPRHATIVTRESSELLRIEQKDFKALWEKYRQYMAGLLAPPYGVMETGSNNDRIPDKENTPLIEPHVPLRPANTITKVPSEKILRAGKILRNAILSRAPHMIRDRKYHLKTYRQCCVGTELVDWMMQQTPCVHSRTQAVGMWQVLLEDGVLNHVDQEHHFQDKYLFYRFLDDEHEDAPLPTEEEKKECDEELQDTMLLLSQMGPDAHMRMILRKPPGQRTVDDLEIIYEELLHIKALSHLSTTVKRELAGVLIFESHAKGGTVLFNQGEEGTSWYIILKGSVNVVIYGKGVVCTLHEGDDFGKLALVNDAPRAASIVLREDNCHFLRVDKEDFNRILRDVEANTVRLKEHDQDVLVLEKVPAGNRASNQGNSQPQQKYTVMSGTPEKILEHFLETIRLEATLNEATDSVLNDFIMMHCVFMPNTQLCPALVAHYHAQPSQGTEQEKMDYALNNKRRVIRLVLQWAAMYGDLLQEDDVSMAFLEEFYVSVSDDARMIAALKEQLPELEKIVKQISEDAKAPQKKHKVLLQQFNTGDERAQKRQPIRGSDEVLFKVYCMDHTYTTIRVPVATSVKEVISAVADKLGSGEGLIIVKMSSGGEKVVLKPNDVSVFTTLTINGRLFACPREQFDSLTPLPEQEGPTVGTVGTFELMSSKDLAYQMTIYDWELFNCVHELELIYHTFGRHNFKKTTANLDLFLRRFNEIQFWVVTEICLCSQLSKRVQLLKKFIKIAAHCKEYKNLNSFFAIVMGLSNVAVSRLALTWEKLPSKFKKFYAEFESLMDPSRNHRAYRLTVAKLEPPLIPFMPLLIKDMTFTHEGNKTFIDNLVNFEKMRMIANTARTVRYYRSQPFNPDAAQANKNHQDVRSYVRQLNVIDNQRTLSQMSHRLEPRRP

[4] = target: Rap guanine nucleotide exchange factor 4 (Homo sapiens) (UniProt Q8WZA2); assay: Confirmatory qHTS for antagonist of cAMP-regulated guanine nucleotide exchange factor 4 (EPAC2) (AID 1645885); further: nearly all actives have a fitted effect of over 25% in size; further: potency means the concentration at half of the fitted maximal effect
[5] = target: Rap guanine nucleotide exchange factor 3 (Homo sapiens) (UniProt O95398); assay: Counterscreen qHTS for antagonist of cAMP-regulated guanine nucleotide exchange factor 3 (EPAC1) (AID 1645888);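 further: fluorescence loss as bound BODIPY-GDP is released from Rap1B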
Procedure, shortened: (§1)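 Rap1B-BODIPY-GDP 250 nM + GDP 50 uM; cpds 7-pt, final 9.74 nM–152 uM (activator mode) or from 7.32 nM upwards (inhibitor mode); RT; FI 480/540 nm at 5 and 30 min, then ± cAMP, reread.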

[6] = target: Rap guanine nucleotide exchange factor 3 (Homo sapiens) (UniProt O95398); assay: Counterscreen qHTS for agonist of cAMP-regulated guanine nucleotide exchange factor 3 (EPAC1) (AID 1645889); further: nearly all actives have a fitted effect of over 40% in size; further: potency means the concentration at half of the fitted maximal effect
Procedure, shortened: as §1

[7] = target: Tumor susceptibility gene 101 protein (Homo sapiens) (UniProt Q99816); assay: qHTS Assay for Iinhibitors of HIV-1 Budding by Blocking the Interaction of PTAP/TSG101: Hit Validation (AID 651600); further: potency means the concentration at half of the fitted maximal effect; nearly all actives have a fitted effect of over 70% in size
Tumor susceptibility gene 101 protein (Homo sapiens), sequence (Q99816 whole entry, looked up, the tested form may be a part): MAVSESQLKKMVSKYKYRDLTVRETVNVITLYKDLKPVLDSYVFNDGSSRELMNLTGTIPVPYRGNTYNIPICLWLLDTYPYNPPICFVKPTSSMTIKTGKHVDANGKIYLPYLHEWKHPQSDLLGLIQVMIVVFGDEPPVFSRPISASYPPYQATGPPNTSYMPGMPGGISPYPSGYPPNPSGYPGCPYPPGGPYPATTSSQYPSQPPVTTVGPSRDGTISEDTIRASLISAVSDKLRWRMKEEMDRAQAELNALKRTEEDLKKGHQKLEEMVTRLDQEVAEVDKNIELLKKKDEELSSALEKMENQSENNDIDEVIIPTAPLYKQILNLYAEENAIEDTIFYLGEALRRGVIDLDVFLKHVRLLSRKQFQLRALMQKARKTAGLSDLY
Procedure, shortened: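 Fluorescence polarization binding assay: Tsg101 binding domain (10 uM) mixed with compounds and FITC-labeled PTAP peptide (50 nM) in HEPES pH 7.5, 0.15 M NaCl, 0.01% Tween 20, EDTA, TCEP; 20 min at r.t.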

[8] = qHTS for Inhibitors of the vitamin D receptor (VDR): Hit Validation using a Texas Red Assay (AID 602201)
Procedure, shortened: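 After a 2-hour room-temperature incubation, polarization of Texas-Red emission was read (Ex 595 nm/Em 615 nm). Final mix contained 7 nM Texas Red, 1.5 uM VDR-LBD and LG19078.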

Row | Compound | Potency [1] | Potency [2] | Potency [3] | Potency [4] | outcome [5] | Potency [6] | activation [3] | activity change, negative = inhibition [4] | activity change, negative = inhibition [5] | activation [6] | Potency [7] | Potency [8]
1 | COc1ccc(N2C(=O)NC(=O)/C(=C/c3ccc([N+](=O)[O-])s3)C2=O)cc1 | 33.8 µM (active) | inactive | inactive | inactive | inactive | inactive |  |  |  |  |  | 
2 | O=C(O)CC1OCC=C2CN3CCC45C6=CC(=O)C(=O)C([N+](=O)[O-])=C6NC4C1C2CC35 (configuration not stated) | inactive | inactive | inactive | inactive | inactive | inactive |  |  |  |  |  | 
3 | Cn1cccc1/C=C1/C(=O)NC(=S)N(Cc2ccc(F)cc2)C1=O | 31.6 µM (active) | inactive |  |  |  |  | 0.836% [at 17.1 µM, percent relative to cAMP agonist control] | -22.8% [at 12.7 µM] | -2.5% [at 30.8 µM] | 10.8% [at 30.8 µM] |  | 
4 | Cn1cc(C=C2C(=O)NC(=O)NC2=O)c2ccccc21 | inactive | 79.4 µM (active) | 63.1 µM (active) | 75.7 µM (active) | inactive | inactive |  |  |  |  |  | 
5 | CCC(=NCCCO)c1c(O)n(-c2ccc(OC)cc2)c(=O)[nH]c1=O | inactive | inactive |  |  |  |  | 2.6% [at 17.1 µM, percent relative to cAMP agonist control] | -12.3% [at 12.7 µM] | -14.3% [at 30.8 µM] | -4.42% [at 30.8 µM] |  | 
6 | O=C1Nc2ccccc2/C1=C/c1nc2ccccc2c(=O)n1-c1ccc(O)cc1 | 35.5 µM (active) | inactive |  |  |  |  | 2.57% [at 17.1 µM, percent relative to cAMP agonist control] | 0.205% [at 12.7 µM] | -7.19% [at 30.8 µM] | 1.32% [at 30.8 µM] |  | 
7 | Cc1ccc(CN2CCCN(Cc3ccccc3C)S2(=O)=O)cc1 | inactive | inactive | inactive | inactive | inactive | inactive |  |  |  |  |  | 
8 | Cc1ccc(C)c(Cn2c(C(=O)O)c(C=O)c3ccccc32)c1 | inactive | inactive |  |  |  |  | 10% [at 17.1 µM, percent relative to cAMP agonist control] | 3.6% [at 12.7 µM] | -5.1% [at 30.8 µM] | 9.64% [at 30.8 µM] |  | 
9 | CCN1/C(=C/C=C/C2=[N+](CC)c3ccccc3C2(C)C)C(C)(C)c2ccccc21 | inactive | 56.2 µM (active) | 100 µM (active) | inactive | inactive | 10 µM (active) |  |  |  |  |  | 
10 | CCn1c(O)c(C=Nc2ccc(N3CCOCC3)cc2)c(=O)n(CC)c1=S | inactive | inactive | 112 µM (active) | inactive | inactive |  |  |  |  |  | 9.19 µM (active) | 
11 | O=C1NC(=S)N(c2ccccc2)C(=O)/C1=C/c1ccco1 | 9.53 µM (active) | inactive | inactive | inactive | inactive | inactive |  |  |  |  |  | 
12 | COc1ccc(N=Cc2c(O)n(Cc3ccccc3)c(=S)[nH]c2=O)c(OC)c1 | inactive | 79.4 µM (active) | 100 µM (active) | inactive | inactive | inactive |  |  |  |  |  | 
13 | Cc1cc(OC(C)C(=O)N[C@H](C(=O)O)c2ccccc2)c2c3c(c(=O)oc2c1)CCC3 (some centres not stated) | inactive | inactive | inactive | 42.6 µM (active) | inactive | inactive |  |  |  |  |  | 
14 | Oc1c(Cl)cccc1Cc1cc(Cl)cc(Cl)c1O | 19 µM (active) | inactive | inactive | inactive | inactive | inactive |  |  |  |  |  | 
15 | OC1/C(=C/c2ccc(C(F)(F)F)cc2)N2CCC1CC2 (configuration not stated) | inactive | inactive | inactive | inactive | inactive | inactive |  |  |  |  |  | 
16 | O=c1cc(C(F)(F)F)c2cc3c4c(c2o1)CCCN4CCC3 | inactive | 50.1 µM (active) | 39.8 µM (active) | 60.1 µM (active) | inactive | 50.1 µM (active) |  |  |  |  | 0.651 µM (active) | 
17 | O=C1NC(=S)NC(=O)C1=Cc1cccn1-c1ccc(O)cc1 | 3.55 µM (active) | inactive |  |  |  |  | 2.5% [at 17.1 µM, percent relative to cAMP agonist control] | -7.44% [at 12.7 µM] | -4.08% [at 30.8 µM] |  |  | inactive
18 | O=C1NC(=O)N(Cc2ccc(F)cc2)C(=O)/C1=C\c1ccc([N+](=O)[O-])s1 | 12 µM (active) | inactive | inactive | inactive | inactive | 22.4 µM (active) |  |  |  |  |  | 
19 | Cc1cc(/C=C2/C(=O)NC(=O)N(Cc3ccco3)C2=O)c(C)n1-c1ccccc1O | 44.7 µM (active) | inactive |  | 0.19 µM (active) |  |  | 11.8% [at 17.1 µM, percent relative to cAMP agonist control] |  | -13.1% [at 30.8 µM] | 17.9% [at 30.8 µM] |  | 
20 | O=C(c1cc(Cl)cc(Cl)c1)N1Cc2ccccc2-n2nncc2C1 | inactive | inactive |  |  |  |  | -5.36% [at 17.1 µM, percent relative to cAMP agonist control] | -20.5% [at 12.7 µM] | 29.2% [at 30.8 µM] | 5.77% [at 30.8 µM] |  | 
21 | CCc1nc2ccccc2c(=O)n1-c1ccccc1OC | inactive | inactive | inactive | 33.8 µM (active) | inactive | inactive |  |  |  |  |  | 

Source: PubChem BioAssay (NCATS)
